The record followed here is PubChem BioAssay (NCATS).

The target in assay [1] is Transient receptor potential cation channel subfamily V member 1 (Homo sapiens) (UniProt Q8NER1). In words: HTS Assay for Compounds that Act as Enhancers of the Vanilloid Receptor 1 (AID 488979). Also: 0% is about no effect. In short, it runs like this:
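Calcium influx kinetics via Fluo-8 (480/520 nm) in TRPV1-expressing cells, 2000/well cultured overnight at 35.5C. Compound-alone read 3 min (agonist phase), followed by EC20 capsaicin challenge for 2 min (enhancer phase).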

Assay [2] deals with Thyrotropin receptor (Homo sapiens) (UniProt P16473). In words: qHTS Assay for Antagonists of the Thyroid Stimulating Hormone Receptor (AID 488980). Also: series mostly up to about 58 µM; 0% is about no effect. In short, it runs like this: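 HEK293 cells transfected with human TSHR, suspended in HEPES-buffered HBSS with 70 uM RO 20-1724, were treated with compounds plus TSH at EC80 (4 nM final). cAMP was measured by competitive HTRF (cryptate anti-cAMP antibody, cAMP-d2 acceptor).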
Chain of Thyrotropin receptor (Homo sapiens) (P16473 whole entry, looked up): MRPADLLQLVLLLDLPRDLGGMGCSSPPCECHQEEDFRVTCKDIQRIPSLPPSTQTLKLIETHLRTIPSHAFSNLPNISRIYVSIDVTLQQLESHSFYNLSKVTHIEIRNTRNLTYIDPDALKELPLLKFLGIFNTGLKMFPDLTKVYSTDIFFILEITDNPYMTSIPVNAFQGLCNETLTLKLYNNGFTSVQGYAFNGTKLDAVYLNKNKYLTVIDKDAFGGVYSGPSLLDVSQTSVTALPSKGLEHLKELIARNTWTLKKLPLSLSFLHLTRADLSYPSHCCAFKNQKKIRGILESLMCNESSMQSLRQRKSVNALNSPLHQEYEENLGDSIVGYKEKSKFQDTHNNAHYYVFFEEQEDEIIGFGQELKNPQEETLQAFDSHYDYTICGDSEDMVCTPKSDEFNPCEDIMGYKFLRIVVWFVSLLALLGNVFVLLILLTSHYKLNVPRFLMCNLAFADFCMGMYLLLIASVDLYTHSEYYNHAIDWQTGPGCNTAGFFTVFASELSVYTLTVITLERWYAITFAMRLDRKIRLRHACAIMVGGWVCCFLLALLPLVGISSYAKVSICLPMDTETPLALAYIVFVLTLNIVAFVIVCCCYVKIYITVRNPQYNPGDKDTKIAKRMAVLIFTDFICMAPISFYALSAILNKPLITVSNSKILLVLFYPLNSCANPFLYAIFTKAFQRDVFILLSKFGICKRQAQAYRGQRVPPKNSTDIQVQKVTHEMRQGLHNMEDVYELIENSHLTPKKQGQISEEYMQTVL

Assay [3] deals with D(1A) dopamine receptor (Homo sapiens) (UniProt P21728). In words: HTS Assay for Allosteric Agonists of the Human D1 Dopamine Receptor: Primary Screen for Agonists (AID 488981). Also: 0% is about no effect. In short, it runs like this:
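Calcium flux in an inducible, force-coupled HEK293 Trex D1 line (overnight at 30 C): agonist mode is the 180 s kinetic read after compound; potentiator mode is the following 180 s read after dopamine at EC20.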

Assay [4] has the same target. In words: HTS Assay for Allosteric Agonists of the Human D1 Dopamine Receptor: Primary Screen for Antagonists (AID 488983).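 Also: calcium flux response to an EC80 dopamine challenge measured with no-wash dye; nearly all actives have a fitted effect of over 65% in size.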 Also: potency is read from the fitted curve at half-maximal effect. In short, it runs like this: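 Calcium flux readout, no-wash dye, inducible HEK293 T-REx D1 line (force-coupled). Compound added after 10 s baseline, 180 s kinetic read; then dopamine at EC80, further 180 s read.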
A short description of assay [5]: Validation screen for small molecules that induce genotoxicity in human embryonic kidney (HEK293T) cells expressing luciferase-tagged ELG1 (AID 493106). Also: 0% is about no effect. In short, it runs like this:
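qHTS format; 2,000 HEK293T ELG1-luc cells/well; 23 nL compound via pin tool; 16 hr, 37 °C/5% CO2; ONE-Glo, 30 min RT; luminescence read.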

Assay [6] concerns the target Thyrotropin-releasing hormone receptor (Homo sapiens) (UniProt P34981). In words: qHTS for Small Molecule Agonists and Allosteric Enhancers of Human TRH Receptor: Validation Screen for Agonists (AID 493127;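 active = calcium activation more than 3 SD above the typical response in the agonist read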;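 also: intracellular calcium rise by fluo-8 fluorescence before TRH EC20 addition; 0% is about no effect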). Conditions: TRH receptor agonist cell assay; at 2 µM; stronger effect = higher value. In short, it runs like this: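 Read-out: intracellular calcium release measured kinetically by FDSS (fluo-8, ex 480/em 530 nm), 1 reading/s after a 10-cycle baseline. TRHR cells, 2000/well, cultured 18 h at 33.5C, dye-loaded at room temp. Compound-evoked positive calcium signal flags agonists.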
A general note: qHTS replaces the single test concentration by a dilution series.

A short description of assay [7]: Nrf2 qHTS screen for inhibitors: Validation (AID 493153; active = well fitted inhibition curve with a large enough effect in the main read-out, with a control signal flat, not every such curve was filed as active). Conditions: Potency: luciferase luminescence; viability change: measured here: cytotoxicity max response. In short, it runs like this: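 Concentration-response test in A549 ARE_Fluc reporter cells (5% FBS OPTI-MEM), compound exposure 18-24 h at 37°C, 5% CO2. Cell viability measured first by CellTiter-Fluor fluorescence; ARE-driven luciferase luminescence then measured as Nrf2 activity.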

Assay [8] in a line: qHTS for Inhibitors of Cell Surface uPA Generation: Validation Assay (AID 493164).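 Also: RAW 264.7 macrophage cells exposed to compound for 18 h; 0% is about no effect.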 In short, it runs like this: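 Compounds are titrated over seven points (2.45 nM–38.3 uM final) onto pre-plated RAW 264.7 cells and incubated for 18 h. Retained intracellular ATP, measured with ATP-Lite, indicates blocked lethal factor entry.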
The target of assay [9] is Galactokinase (Homo sapiens) (UniProt P51570). In words: qHTS Validation Assay for Inhibitors of Human Galactokinase (GALK) (AID 493189). Also: 0% is about no effect. In short, it runs like this: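 GALK (5 nM) with 35 uM ATP and 100 uM galactose in HEPES pH8.0, MgCl2, NaCl, DTT, BSA; 1 h at room temperature. Residual ATP read by Kinase-Glo Plus luminescence after 10 min.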
Assay [10] is described as follows: Validation screen for small molecules that induce DNA re-replication in SW480 colon adenocarcinoma cells (AID 504364). Also: 0% is about no effect. In short, it runs like this: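 Read-out: total Hoechst intensity of nuclei by fluorescence scanning imager; hits raise the fraction of nuclei with elevated DNA content. Cells received compound for 48 hr at 37 C before a 40 min stain.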
The target of assay [11] is Peptidyl-prolyl cis-trans isomerase NIMA-interacting 1 (Homo sapiens) (UniProt Q13526). In words: qHTS Validation Assay to Find Inhibitors of Pin1 (AID 504536; active = well fitted inhibition curve with a large enough effect in the polarisation, with a control signal flat, not every such curve was filed as active; the % refers to the polarisation;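 also: 0% = full Pin1 enzyme wells and -100% = no-enzyme wells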). In short, it runs like this: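 Fluorescence polarization competition: compounds (titration) displace HiFluor-488-labeled Pin1-1b peptide from Pin1 (0.3 uM final) in pH 7.5 HEPES buffer with DTT, 10 min at room temperature; %Activity normalized to no-enzyme wells, curves fitted.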
Chain of Peptidyl-prolyl cis-trans isomerase NIMA-interacting 1 (Homo sapiens) (Q13526 whole entry, looked up): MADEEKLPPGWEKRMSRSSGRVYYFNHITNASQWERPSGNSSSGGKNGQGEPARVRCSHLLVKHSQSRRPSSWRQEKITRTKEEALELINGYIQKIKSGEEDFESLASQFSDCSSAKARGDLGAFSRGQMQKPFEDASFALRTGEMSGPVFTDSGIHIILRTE

Assay [12] deals with phosphoglycerate mutase (Leishmania major) (UniProt Q4Q090). In words: qHTS Validation Assay to Find Inhibitors of Phosphoglycerate Mutase (AID 504548).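 Also: end-point luminescence from Kinase-GloPlus after the PGAM reaction; series mostly up to about 58 µM; % is scaled to controls: 0 for no effect and ±100 for the full control effect.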 Conditions: Potency: inhibition qHTS. In short, it runs like this:
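Inhibition of L. major PGAM was assessed by Kinase-GloPlus luminescence following a 45-minute room-temperature reaction with enzyme at 1.25nM final.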

Assay [13] concerns the target Ubiquitin carboxyl-terminal hydrolase 1 (Homo sapiens) (UniProt O94782). In words: Inhibitors of USP1/UAF1: Pilot qHTS (AID 504865). Also: nearly all actives have a fitted effect of over 35% in size. Also: potency is read from the fitted curve at half-maximal effect. In short, it runs like this:
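USP1/UAF1 complex (1nM) preincubated with compound 15 min at room temperature, then Ub-Rho substrate (150nM final) added. Fluorescence read kinetically at 480/540 nm, 6 reads every 60 seconds. Buffer: 50mM HEPES pH 7.8, 0.5mM EDTA, 0.1 mg/ml BSA, 1mM TCEP, 0.01% Tween-20.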

Assay [14] in a line: qHTS for Inhibitors of ATXN expression: Validation of Cytotoxic Assay (AID 588349). Also: % is scaled to controls: 0 for no effect and ±100 for the full control effect. In short, it runs like this: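 Cytotoxicity counter-screen: HEK293 cells exposed to compound titrations, 72 hr, 37 degrees C. Read-out is intracellular ATP (CellTiter Glo luminescence) as a viability measure.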
Assay [15] in a line: qHTS for Inhibitors of ATXN expression: Validation (AID 588378). Also: series mostly up to about 57 µM; % is scaled to controls: 0 for no effect and ±100 for the full control effect; nearly all actives have a fitted effect of over 75% in size. In short, it runs like this:
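Luminescence from an ATXN2-FFLuc reporter in HEK293 cells served as read-out after 24 h compound treatment at 37 degrees C; CellTiter-Fluor fluorescence was recorded first to assess viability.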

For assay [16], the target named is ATPase family AAA domain-containing protein 5 (Homo sapiens) (UniProt Q96QE3). In words: Validation screen for small molecules that inhibit ELG1-dependent DNA repair in human embryonic kidney (HEK293T) cells expressing luciferase-tagged ELG1 (AID 493107).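 Also: cells co-treated with the DNA-damaging agent 5-fluorouridine alongside compound; series mostly up to about 46 µM; % is scaled to controls: 0 for no effect and ±100 for the full control effect; inhibitors lower the ELG1-luciferase luminescence signal; nearly all actives have a fitted effect of over 70% in size.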 In short, it runs like this: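 ELG1-luciferase HEK293T reporter; 5-fluorouridine + compound/DMSO, 16 hr, 37 °C, 5% CO2; ONE-Glo 30 min RT; luminescence read, qHTS format.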
Chain of ATPase family AAA domain-containing protein 5 (Homo sapiens) (Q96QE3 whole entry, looked up, the tested form may be a part): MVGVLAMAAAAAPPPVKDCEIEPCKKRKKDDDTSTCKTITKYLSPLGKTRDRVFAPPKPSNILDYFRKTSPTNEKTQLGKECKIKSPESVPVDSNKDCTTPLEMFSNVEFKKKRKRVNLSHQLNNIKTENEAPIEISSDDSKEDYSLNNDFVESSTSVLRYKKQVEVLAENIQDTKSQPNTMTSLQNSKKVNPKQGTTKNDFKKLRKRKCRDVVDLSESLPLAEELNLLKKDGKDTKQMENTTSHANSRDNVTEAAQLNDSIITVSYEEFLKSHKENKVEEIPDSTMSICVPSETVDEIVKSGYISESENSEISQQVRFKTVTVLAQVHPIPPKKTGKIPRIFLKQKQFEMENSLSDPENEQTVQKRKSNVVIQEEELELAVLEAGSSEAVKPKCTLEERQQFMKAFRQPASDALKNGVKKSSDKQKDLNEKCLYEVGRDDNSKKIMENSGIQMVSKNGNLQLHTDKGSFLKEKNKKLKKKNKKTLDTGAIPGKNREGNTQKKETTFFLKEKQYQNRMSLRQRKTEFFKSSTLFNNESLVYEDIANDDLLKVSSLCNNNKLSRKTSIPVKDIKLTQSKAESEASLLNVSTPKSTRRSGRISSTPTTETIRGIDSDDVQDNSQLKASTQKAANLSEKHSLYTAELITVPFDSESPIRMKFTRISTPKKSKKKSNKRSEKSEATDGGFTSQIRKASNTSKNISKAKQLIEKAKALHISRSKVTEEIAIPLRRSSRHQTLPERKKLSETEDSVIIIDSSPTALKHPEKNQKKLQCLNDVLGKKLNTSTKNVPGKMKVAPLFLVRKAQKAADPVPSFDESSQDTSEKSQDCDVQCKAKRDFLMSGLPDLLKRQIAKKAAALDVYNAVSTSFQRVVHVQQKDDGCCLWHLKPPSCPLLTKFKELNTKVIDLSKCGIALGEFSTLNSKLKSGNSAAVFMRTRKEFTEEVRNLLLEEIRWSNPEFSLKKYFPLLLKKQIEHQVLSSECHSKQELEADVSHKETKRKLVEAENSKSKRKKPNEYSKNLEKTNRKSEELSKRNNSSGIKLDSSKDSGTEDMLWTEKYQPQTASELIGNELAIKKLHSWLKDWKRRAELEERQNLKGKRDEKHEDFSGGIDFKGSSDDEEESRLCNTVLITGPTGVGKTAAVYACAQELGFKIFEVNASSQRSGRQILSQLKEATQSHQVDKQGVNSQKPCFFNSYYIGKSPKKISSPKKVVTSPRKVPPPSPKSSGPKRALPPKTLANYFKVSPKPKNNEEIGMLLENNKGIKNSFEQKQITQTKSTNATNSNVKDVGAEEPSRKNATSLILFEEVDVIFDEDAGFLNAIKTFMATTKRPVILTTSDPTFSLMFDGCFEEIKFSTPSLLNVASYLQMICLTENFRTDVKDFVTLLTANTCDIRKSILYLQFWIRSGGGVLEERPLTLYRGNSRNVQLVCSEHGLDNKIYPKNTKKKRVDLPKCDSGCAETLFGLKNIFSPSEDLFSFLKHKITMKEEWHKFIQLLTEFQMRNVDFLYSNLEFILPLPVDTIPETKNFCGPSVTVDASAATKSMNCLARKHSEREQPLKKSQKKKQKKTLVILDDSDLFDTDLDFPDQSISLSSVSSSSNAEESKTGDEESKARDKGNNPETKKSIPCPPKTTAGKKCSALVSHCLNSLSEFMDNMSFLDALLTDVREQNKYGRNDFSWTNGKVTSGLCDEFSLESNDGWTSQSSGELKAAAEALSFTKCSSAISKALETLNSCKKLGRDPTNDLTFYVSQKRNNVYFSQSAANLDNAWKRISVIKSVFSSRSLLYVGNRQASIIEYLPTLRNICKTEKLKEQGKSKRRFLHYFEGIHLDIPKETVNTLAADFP

Assay [17] concerns the target Phosphoglycerate kinase, glycosomal (Trypanosoma brucei brucei) (UniProt P07378). In words: qHTS Validation Assay to Find Inhibitors of Phosphoglycerate Kinase (AID 504547).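 Also: control wells lack PGK and mark full inhibition.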 In short, it runs like this: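 Luminescence end-point (Kinase-Glo Plus, 10 min) after a 60 min room-temperature coupled reaction. GAPDH at 100nM final supplies 1,3-BPG to PGK. Buffer: 100mM TEA pH 7.6, 5mM MgCl2, 0.01% Tween-20. Wells lacking PGK served as controls.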

Inconclusive results are not listed. Activity calls are given as the source filed them. Unless noted, calls follow the shape of the dose curve; as a rule, active = well fitted curve in the direction sought with a large enough effect; inconclusive = small, poorly fitted or top-dose-only effect, or another doubt; inactive = no such curve, though single readings can be large; an effect the other way counts as inactive or inconclusive. Residues, ends and D or L forms follow the SMILES beside them. *: point of attachment. Cbz = O=C(OCc1ccccc1)*

Chain of Transient receptor potential cation channel subfamily V member 1 (Homo sapiens) (Q8NER1 whole entry, looked up): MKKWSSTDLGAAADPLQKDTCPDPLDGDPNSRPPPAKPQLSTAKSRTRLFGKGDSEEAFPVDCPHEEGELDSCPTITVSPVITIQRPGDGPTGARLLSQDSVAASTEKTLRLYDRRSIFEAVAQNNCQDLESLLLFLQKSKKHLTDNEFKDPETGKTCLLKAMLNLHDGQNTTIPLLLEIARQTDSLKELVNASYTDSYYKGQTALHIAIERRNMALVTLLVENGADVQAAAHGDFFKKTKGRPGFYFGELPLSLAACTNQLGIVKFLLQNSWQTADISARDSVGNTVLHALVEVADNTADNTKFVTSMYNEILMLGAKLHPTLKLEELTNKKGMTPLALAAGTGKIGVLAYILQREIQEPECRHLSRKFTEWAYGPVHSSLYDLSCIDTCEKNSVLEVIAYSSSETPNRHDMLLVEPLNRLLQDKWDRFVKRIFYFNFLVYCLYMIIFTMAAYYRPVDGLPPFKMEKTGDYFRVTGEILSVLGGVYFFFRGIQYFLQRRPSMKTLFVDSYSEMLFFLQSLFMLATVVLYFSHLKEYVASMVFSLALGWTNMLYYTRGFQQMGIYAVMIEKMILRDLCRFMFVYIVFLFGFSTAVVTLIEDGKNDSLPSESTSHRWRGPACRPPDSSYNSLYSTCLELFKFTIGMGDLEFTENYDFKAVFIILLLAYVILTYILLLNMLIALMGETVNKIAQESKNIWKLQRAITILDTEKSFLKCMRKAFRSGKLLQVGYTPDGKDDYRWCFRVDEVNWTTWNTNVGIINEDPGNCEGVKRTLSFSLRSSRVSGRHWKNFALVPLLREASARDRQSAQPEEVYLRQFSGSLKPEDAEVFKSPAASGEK
Chain of Ubiquitin carboxyl-terminal hydrolase 1 (Homo sapiens) (O94782 whole entry, looked up): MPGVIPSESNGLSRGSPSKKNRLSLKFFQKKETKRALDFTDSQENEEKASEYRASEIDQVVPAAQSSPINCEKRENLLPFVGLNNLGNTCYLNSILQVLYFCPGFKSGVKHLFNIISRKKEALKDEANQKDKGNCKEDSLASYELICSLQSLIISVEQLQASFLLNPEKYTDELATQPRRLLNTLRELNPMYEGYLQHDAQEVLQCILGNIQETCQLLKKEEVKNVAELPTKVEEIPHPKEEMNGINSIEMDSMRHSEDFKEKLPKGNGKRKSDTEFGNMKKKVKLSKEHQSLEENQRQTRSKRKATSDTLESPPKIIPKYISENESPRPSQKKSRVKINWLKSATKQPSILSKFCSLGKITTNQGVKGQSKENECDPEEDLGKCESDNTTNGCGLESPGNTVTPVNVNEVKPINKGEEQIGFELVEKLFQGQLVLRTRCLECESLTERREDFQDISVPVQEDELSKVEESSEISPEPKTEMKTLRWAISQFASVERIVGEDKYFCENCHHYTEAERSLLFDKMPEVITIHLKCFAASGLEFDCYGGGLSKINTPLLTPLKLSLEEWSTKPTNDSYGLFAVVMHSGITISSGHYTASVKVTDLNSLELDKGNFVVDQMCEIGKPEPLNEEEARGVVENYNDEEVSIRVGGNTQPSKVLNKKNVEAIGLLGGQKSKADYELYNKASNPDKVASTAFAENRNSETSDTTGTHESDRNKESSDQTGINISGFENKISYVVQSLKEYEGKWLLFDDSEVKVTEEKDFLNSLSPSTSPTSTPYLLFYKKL
Chain of D(1A) dopamine receptor (Homo sapiens) (P21728 whole entry, looked up): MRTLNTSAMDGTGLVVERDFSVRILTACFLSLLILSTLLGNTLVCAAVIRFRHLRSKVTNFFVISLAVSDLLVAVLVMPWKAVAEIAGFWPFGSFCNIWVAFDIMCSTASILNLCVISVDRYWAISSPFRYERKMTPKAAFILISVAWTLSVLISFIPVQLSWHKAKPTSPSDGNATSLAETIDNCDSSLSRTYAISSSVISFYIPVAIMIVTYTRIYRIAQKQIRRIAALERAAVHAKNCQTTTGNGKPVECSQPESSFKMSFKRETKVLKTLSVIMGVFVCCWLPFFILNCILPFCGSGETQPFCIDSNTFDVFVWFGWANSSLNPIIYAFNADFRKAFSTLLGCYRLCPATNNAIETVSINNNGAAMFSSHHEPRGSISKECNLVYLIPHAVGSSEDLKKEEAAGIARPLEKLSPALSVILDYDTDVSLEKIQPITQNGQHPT

Turning to `NOCC(=O)O`, the result in assay [1], in [2] and in assay [8] was inactive. Moreover, the Potency entry in [3], in assay [4], in assay [5], in assay [7], in [9] and in assay [10] was “inactive” each time. For the same molecule, the Potency entry in assay [11], in assay [12], in [13], in [14] and in assay [15] was “inactive” throughout. In assay [6], the activation was 0.25% (inactive). Further, the viability change in assay [7] amounted to 18.2%.
In the case of `CCCCCCCCCCC/C=C\C(C)(C)/C=C\CCCC(=O)O`, the result in assay [1], in assay [2] and in [8] was inactive. Further, the Potency entry in assay [3], in [4], in assay [16], in assay [7], in [9] and in assay [10] was “inactive” each time. Moreover, the Potency result in [17], in [12], in assay [14] and in [15] was “inactive” in each case. The activation in assay [6] is 0.562% (inactive). Moreover, the viability change in [7] came out at 3.47%. The Potency in [13] was 28.2 µM (active).
In the case of `Cc1ccc2c(c1)C(N1CCN(C)CC1)=Nc1cccnc1N2`, the outcome in assay [1], in [2] and in assay [8] was inactive. For the same molecule, the Potency entry in assay [3], in assay [5], in assay [7], in [9], in [10] and in [11] was “inactive” in each case. Moreover, the Potency entry in assay [17], in assay [12], in assay [13], in [14] and in assay [15] was “inactive” in each case. Further, the Potency in assay [4] is 4.47 µM (active). Also, the activation in [6] was -0.312% (inactive). For the same molecule, the viability change in [7] amounted to 3.55%.
In the case of `NC(Cc1cccc(-c2ccccc2CP(=O)(O)O)c1)C(=O)O` (configuration not stated), the outcome in [1], in assay [2] and in assay [8] was inactive. For the same molecule, the Potency result in assay [3], in [4], in assay [5], in assay [16], in assay [7] and in [9] was “inactive” throughout. For the same molecule, the Potency entry in [10], in [11], in assay [12], in [13], in assay [14] and in [15] was “inactive” in each case. The activation in assay [6] is 1.31% (inactive). Moreover, in assay [7], the viability change was 0.913%.
Take `COc1cc(C(O)CO)ccc1O` (configuration not stated): the result in assay [1], in assay [2] and in assay [8] was inactive. Moreover, the Potency result in [3], in [4], in [5], in [7], in assay [9] and in [10] was “inactive” in each case. For the same molecule, the Potency entry in [11], in assay [17], in [12], in assay [13], in assay [14] and in assay [15] was “inactive” each time. Further, the activation in assay [6] was 0.688% (inactive). Besides, in assay [7], the viability change came to 3.88%.
On to `CC1C(=O)N(C)C(=O)c2nc[nH]c21` (configuration not stated), for which the result in assay [1], in assay [2] and in assay [8] was inactive. Moreover, the Potency result in assay [3], in assay [4], in assay [5], in [7], in [9] and in assay [10] was “inactive” in each case. In addition, the Potency entry in [11], in [17], in assay [12], in assay [13], in assay [14] and in assay [15] was “inactive” throughout. Further, the activation in [6] is 1.25% (inactive). Further, the viability change in [7] was -0.209%.
As to `CC(C)[C@H](NC(=O)OCc1ccccc1)C(=O)N[C@H](C=O)Cc1ccccc1` (Cbz-Val-Phe-aldehyde), the result in assay [1], in [2] and in assay [8] was inactive. In addition, the Potency entry in assay [3], in assay [4], in assay [5], in assay [16], in assay [7] and in assay [9] was “inactive” each time. For the same molecule, the Potency result in assay [10], in assay [11], in [17], in assay [12], in assay [13] and in assay [15] was “inactive” throughout. Also, the activation in assay [6] was 0.25% (inactive). Moreover, the viability change in assay [7] was 13.7%.
